Assay [1] in a line: CCTE_Deisenroth_AIME_384WELL_CTox_Active: Cytotoxicity Assessment (CTOX) in CCTE's 384-well Estrogen Receptor Transactivation Assay with AIME metabolic competence (metabolism positive), Deisenroth Lab (AID 2284037).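 Note: chemicals first conditioned 2 h by alginate-bound induced rat liver S9 before cells; activity means signal loss indicating cell death.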 In short, it runs like this: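 Chemicals pre-incubated 2 hours with alginate-immobilised phenobarbital/beta-naphthoflavone-induced male Sprague Dawley rat liver S9, then conditioned medium applied 24 hour to VM7Luc4E2 cells. Viability by fluorogenic protease substrate; 10-point series 0.002 - 200 uM.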

Assay [2] addresses Estrogen receptor (Homo sapiens) (UniProt P03372). The assay can be described thus: CCTE_Deisenroth_AIME_384WELL_LUC_Inactive: CCTE's 384-well Estrogen Receptor Transactivation Assay without AIME metabolic competence (ERTA luciferase; metabolism negative), Deisenroth Lab (AID 2284038).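 Note: VM7Luc4E2 breast cells given medium preincubated 2 h with S9-free microspheres; hits raise estrogen receptor luciferase signal so potencies reflect agonists.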 The method, boiled down:
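VM7Luc4E2 ER transactivation, luciferase bioluminescence after 24 h, using medium pre-incubated 2 h with S9-free alginate microspheres. Concentrations 0.002–200 uM; gain of signal fitted relative to 17beta-estradiol.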

Assay [3] is described as follows: CCTE_Deisenroth_AIME_384WELL_CTox_Inactive: Cytotoxicity Assessment (CTOX) in CCTE's 384-well Estrogen Receptor Transactivation Assay without AIME metabolic competence (metabolism negative), Deisenroth Lab (AID 2284039).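 Note: cell viability via live-cell protease substrate cleaved to fluorescent probe; cells exposed 24 h to medium preincubated 2 h with alginate-water beads without S9; loss of fluorescence signal means loss of viability.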 In short, it runs like this: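 VM7Luc4E2 cells, metabolism-negative arm: test chemicals (0.002–200 uM, 10 points) pre-incubated 2 h with alginate-water microspheres, then medium transferred to cells for 24 h. Viability read as protease-substrate cleavage to fluorescent probe; loss-of-signal, bidirectional fitting.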

In assay [4] the target is Estrogen receptor (Homo sapiens) (UniProt P03372). The assay can be described thus: CCTE_Deisenroth_AIME_384WELL_LUC_Shift: CCTE's 384-well Estrogen Receptor Transactivation Assay with AIME metabolic competence data shift (ERTA luciferase; difference in metabolism positive and negative), Deisenroth Lab (AID 2284041; active = hit-call score of the fitted dose curve at least 0.9, where 1 is the maximum; inactive = score below 0.9;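 note: shift is response with S9 minus without S9 so positive means metabolism raised ER signal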). The method, boiled down:
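Chemicals (0.002–200 uM, 10 points) pre-incubated 2 h with alginate-encapsulated induced male Sprague Dawley rat liver S9 or S9-free, then medium applied 24 h to VM7Luc4E2 cells; luciferase. Endpoint is per-concentration difference, S9-positive minus negative.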

Assay [5] in a line: CCTE_Shafer_MEA_dev_per_burst_spike_percent: CCTE's Neural Network Formation Assay for Percent of Spikes in a Burst, Shafer Lab (AID 2284032; active = hit-call score of the fitted dose curve at least 0.9, where 1 is the maximum; inactive = score below 0.9). In short, it runs like this: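 Value is trapezoidal AUC over recordings on days 5, 7, 9 and 12 of the well-mean fraction of spikes falling in single-electrode bursts; rat cortical cultures exposed continuously from plating, treatment renewed DIV 5 and 9, fitted downward against DMSO.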

Assay [6] in a line: CCTE_Shafer_MEA_dev_active_electrodes_number: CCTE's Neural Network Formation Assay for Number of Active Electrodes, Shafer Lab (AID 2284040).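 For AC50: potency for loss of active electrodes versus DMSO so lower counts are hits.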 As to the method: (§1) CCTE_Shafer_MEA_dev assay is conducted using Axion Biosystems 48 well microelectrode array (MEA) plates and Maestro recording system. Each well of the MEA plate contains a grid of 16 microelectrodes embedded in the culture surface. Electrically active cells, such as neurons, can be cultured over the electrodes, and electrical activity in these cells can be recorded extracellularly. The spontaneous firing of neurons is captured from each electrode on a microsecond timescale providing both temporally and spatially precise data. […] The CCTE_Shafer_MEA_dev assay uses primary cultures of rat cortical neurons. Recordings are made on days post-plating 5, 7, 9 and 12. As these cultures mature over time, neural networks develop functional activity and form cohesive networks in which electrical activity can be highly coordinated. CCTE_Shafer_MEA_dev_active_electrodes_number is 1 of 19 assay components of the CCTE_Shafer_MEA_dev assay. It measures the number of electrodes in a well with a mean firing rate of at least 5 spikes (action potential firings) per minute during a recording in a microelectrode array (MEA) using Axion Biosystems Maestro 768 channel amplifier with the AxIS adaptive spike detector. To collapse across multiple recordings made on days post-plating 5, 7, 9 and 12, the trapezoidal area-under-the-curve of the component is calculated.Data from the assay component CCTE_Shafer_MEA_dev_active_electrodes_number was analyzed into 1 assay endpoint. This assay endpoint, CCTE_Shafer_MEA_dev_active_electrodes_number, was analyzed in the negative analysis fitting direction relative to DMSO as the negative control and baseline of activity. Using a type of functional reporter, gain or loss-of-signal activity can be used to understand electrical activity.
(§2) On the day prior to culture, each well was coated thoroughly with 150 uL of 0.05% polyethyleneimine (PEI, Sigma Cat P3143) in 50 mM HEPES (Sigma Cat H7523) at a pH of 8. The plate was incubated at 37C for one hour. PEI was rinsed out with 500 uL of sterile water three times. Plates were stored at 4C until the day of culture. This culture was plated at a seeding density of 1.5 x 10^5 cells/well on a 48-well MEA plate, prepared as described above. Cells were administered via a 25 uL media/laminin ([…]; Sigma Cat L2020-1MG) drop directly onto the microelectrode array, as adding the cells with the laminin results in better attachment than pre-coating with laminin. After 2 hours, an additional 475 uL of cortical media was added and the cells returned to the incubator. Exposure starts at day 0 of plating and is continued over twelve days of network development until the experiment is terminated. Cells are fed with fresh medium on DIV 5 and 9, following the recordings on those days. The entire volume of media in the well is exchanged and any vehicle or compound treatment is renewed. Complete details are found in OP-NHEERL/ISTD/SBB/TJS/2015-03-r0 (available on request, email shafer.tim@epa.gov). Measurement of the electrical activity is non-invasive, and recordings can be made from the same plate over multiple different days of the culture. In cortical neurons, this allows for the measurement of extracellular action potentials over the period during which networks form in the MEA plate.

A short description of assay [7]: CCTE_Shafer_MEA_dev_burst_rate: CCTE's Neural Network Formation Assay for Burst Rate, Shafer Lab (AID 2284042; active = hit-call score of the fitted dose curve at least 0.9, where 1 is the maximum; inactive = score below 0.9). The method, boiled down: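 Primary rat cortical neurons on PEI-coated 48-well MEA plates (laminin added with cells at plating) (16 electrodes/well), exposed from plating to day 12, dosing renewed at DIV 5 and 9. Burst rate averaged over active electrodes, recorded DIV 5, 7, 9, 12, summarized as AUC; loss versus DMSO.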

Assay [8] is described as follows: CCTE_Shafer_MEA_dev_bursting_electrodes_number: CCTE's Neural Network Formation Assay for Number of Bursting Electrodes, Shafer Lab (AID 2284043).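 For AC50: potency is for loss of bursting electrodes relative to DMSO.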 In short, it runs like this:
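Rat cortical primary neurons, 48-well MEA, 16 electrodes/well; dosing DIV 0–12, re-dosed with full media change DIV 5, 9. Recordings DIV 5/7/9/12, AxIS adaptive spike detector; bursting electrode = ≥1 burst/2 min. AUC across days; loss of signal vs DMSO.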

Assay [9] is described as follows: CCTE_Shafer_MEA_dev_per_burst_interspike_interval: CCTE's Neural Network Formation Assay for Burst Interspike Interval, Shafer Lab (AID 2284044; active = hit-call score of the fitted dose curve at least 0.9, where 1 is the maximum; inactive = score below 0.9;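 for AC50: potency for a decrease of within-burst interspike interval below DMSO level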). In short, it runs like this:
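Developmental network-formation MEA in primary rat cortical cultures with exposure spanning days 0–12. Within-burst ISI is averaged per well and integrated across recording days by area under the curve, with DMSO as negative control baseline.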

Assay [10] in a line: CCTE_Shafer_MEA_dev_burst_duration_mean: CCTE's Neural Network Formation Assay for Mean Burst Duration, Shafer Lab (AID 2284045; active = hit-call score of the fitted dose curve at least 0.9, where 1 is the maximum; inactive = score below 0.9). As to the method: as §1, with “CCTE_Shafer_MEA_dev_burst_duration_mean” for “CCTE_Shafer_MEA_dev_active_electrodes_number”, “average time interval from the first spike (action potential firing) to the last spike” for “number of electrodes”, “singe-electrode burst (temporally-clustered group” for “well with a mean firing rate”, “spikes)” for “at least 5 spikes (action potential firings) per minute”, “detector. The mean burst duration is averaged across the actively bursting electrodes to report a well-mean value.” for “detector.”, “CCTE_Shafer_MEA_dev_burst_duration_mean,” for “CCTE_Shafer_MEA_dev_active_electrodes_number,”
as §2

Each structure is given as a SMILES string. Inconclusive results are not listed. A structure can be active in one record and inactive in another. Calls of active or inactive are those of the source. Rule for the calls, unless noted: active = hit-call score of the fitted dose curve at least 0.9, where 1 is the maximum; inconclusive = response in the unintended direction; inactive = score below 0.9.

Estrogen receptor (Homo sapiens), sequence (P03372 whole entry, looked up): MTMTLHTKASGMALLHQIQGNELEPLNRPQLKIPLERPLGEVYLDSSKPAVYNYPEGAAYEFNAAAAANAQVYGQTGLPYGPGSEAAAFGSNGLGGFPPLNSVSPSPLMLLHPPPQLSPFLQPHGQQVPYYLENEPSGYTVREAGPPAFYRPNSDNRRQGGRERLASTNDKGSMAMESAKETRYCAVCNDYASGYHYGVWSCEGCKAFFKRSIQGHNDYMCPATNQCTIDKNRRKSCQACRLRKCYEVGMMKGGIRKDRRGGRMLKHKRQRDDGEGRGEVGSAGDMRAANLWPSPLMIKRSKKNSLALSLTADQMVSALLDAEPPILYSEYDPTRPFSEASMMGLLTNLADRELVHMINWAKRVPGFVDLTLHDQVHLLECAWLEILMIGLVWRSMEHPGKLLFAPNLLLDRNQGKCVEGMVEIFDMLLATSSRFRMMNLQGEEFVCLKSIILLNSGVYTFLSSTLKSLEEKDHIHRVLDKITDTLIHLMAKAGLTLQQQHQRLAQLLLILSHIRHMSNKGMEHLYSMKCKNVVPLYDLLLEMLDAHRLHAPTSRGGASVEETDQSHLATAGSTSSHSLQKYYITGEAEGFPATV

For the molecule `CCOC(=O)CC`, the molecule was classed as inactive in assay [1], in [2], in [3] and in assay [4].
Take `CC1(C)S[C@@H]2[C@H](NC(=O)COc3ccccc3)C(=O)N2[C@H]1C(=O)O`: the result in assay [5], in [6], in assay [7], in assay [8], in assay [9] and in assay [10] was inactive.
For the molecule `CC1=NN(c2cc(S(=O)(=O)O)ccc2Cl)C(=O)C1N=Nc1ccccc1` (configuration not stated), the result in assay [2], in assay [3] and in [4] was inactive.
`CCCCCCCCCCOS(=O)(=O)O`: the AC50 in assay [1] and in [3] was 19.8 µM (active) throughout. The result in assay [2] and in [4] was inactive.
In the case of `CCN(CCC#N)c1ccc(N=Nc2c(Cl)cc([N+](=O)[O-])cc2Cl)cc1`, the call in assay [1], in assay [2] and in [4] was inactive. Besides, the AC50 (in general, the concentration giving half of the maximal activity seen) in assay [3] is 100 µM (active).
As for `CC(=O)OC(C)C`, the molecule was called inactive in assay [1], in assay [2] and in assay [4].
`C=C1C2CCC(C2)C1(C)C` (configuration not stated): the molecule was called inactive in assay [1], in assay [2], in [3] and in assay [4].
In the case of `O=C(C=Cc1ccccc1)OCc1ccccc1`, the call in assay [1] and in assay [3] was inactive. Moreover, the values for the AC50 in [2] and in assay [4] were 26.3 µM (active) and 22.9 µM (active), respectively.
For `CCOC(F)(F)C(F)(F)C(F)(F)C(F)(F)F`, the call in assay [5], in [6], in assay [7], in assay [8], in assay [9] and in assay [10] was inactive.
With `O=C(C(Cl)Cl)N1CCOC12CCCCC2`, the molecule was classed as inactive in assay [2] and in assay [4]. In addition, in [3], the AC50 was 19.8 µM (active).
As for `Nc1ncn([C@@H]2O[C@H](CO)[C@@H](O)[C@H]2O)c(=O)n1`, the molecule was called inactive in assay [5], in [6], in [7], in assay [8], in [9] and in assay [10]. Moreover, the AC50 in assay [6] is 2.13 µM (active); in [8] it was 1.34 µM (active); in [9], 2.4 µM (active).
Regarding `O=C1C(N(CO)C(=O)NCO)N(CO)C(=O)N1CO` (configuration not stated), the molecule was classed as inactive in assay [1], in [2], in assay [3] and in [4].
With `Oc1ccc(Cl)cc1Cc1cc(Cl)ccc1O`, the AC50 was 102 µM (active) in [1] and 100 µM (active) in assay [3]. The result in [4] was inactive.

The record behind these values is PubChem BioAssay (EPA / NIEHS).
